About 890 (0.31%) of roughly 290,000 compounds were called active. Rule as the data show it: active = inhibition mostly above about 52% (no sharp cut-off); inactive = mostly below about 76%. The entries come from a sample that favours actives as a whole.
Assay: cell-free HIV fusion peptide-binding blockers – biochemical, uHTS, fluorescence dequenching, primary screen (AID 1986)
Details: 30 min, stronger effect = higher value
[1] = measured here: repeat confirmation average inhibition, at 18.6 µM

SMILES | inhibition (at 20 µM) | inhibition [1] [%]
CCN(CC)c1ccc(/C=C2/C(=O)NC(=O)N(Cc3ccco3)C2=O)cc1 | 84.2% (active) | –
CCOP(=O)(OCC)C(O)c1ccc(Br)cc1 (stereo unspecified) | -1% (inactive) | –
Cc1ccc(N2C(=O)NC(=O)/C(=C\c3cc(C)n(-c4sc5c(c4C#N)CCCC5)c3C)C2=O)cc1 | 52.2% (active) | –
CN(C)C(=O)Oc1ccc(-c2cn3cc(Cl)ccc3n2)cc1 | -0.5% (inactive) | –
Cc1ccccc1N1C(=O)NC(=O)/C(=C\c2ccc3c(c2)CCCN3Cc2ccccc2)C1=O | 15.8% (inactive) | –
O=C(N=Nc1c(O)[nH]c(=O)[nH]c1=O)C1COc2cc3ccccc3cc2O1 (stereo unspecified) | 4.2% (inactive) | –
CN1CCC(N2CC3CC(C2)c2cccc(=O)n2C3)CC1 (stereo unspecified) | 1.9% (inactive) | –
CC1CCC(N2CCN(C(=O)COc3ccccc3)CC2)CC1 (stereo unspecified) | 2.3% (inactive) | –
Cc1cc(=O)oc2cc3c(cc12)CCCN3 | 0.7% (inactive) | –
CN1/C(=C\C=C\C2=[N+](C)c3ccc4ccccc4c3C2(C)C)C(C)(C)c2ccccc21 | 65.1% (active) | 90.9
O=C1NC(=O)N(Cc2ccccc2)C(=O)/C1=C\c1ccco1 | 65.1% (inactive) | 4.5
CN1C(=O)C(=Cc2sc(=O)n(-c3ccccc3)c2N2CCCCC2)C(=O)N(C)C1=O | 68.2% (active) | 87.3
CNC(C(=O)c1ccccc1)C(OC)c1cccc([N+](=O)[O-])c1 (stereo unspecified) | 1.8% (inactive) | –
Cc1cc(C)nc(N2Cc3ccccc3C2=N)n1 | -3.6% (inactive) | –
O=C(c1cccnc1)C1CCCN(Cc2nc(-c3cnccn3)no2)C1 (stereo unspecified) | -0.9% (inactive) | –
COc1ccc(CN2C(=O)NC(=O)/C(=C/c3ccc([N+](=O)[O-])s3)C2=O)cc1 | 55.1% (inactive) | 18.5
COc1cccc(CN2CC=C(c3ccc(F)cc3)CC2)c1 | 2.3% (inactive) | –
CN1CCN(c2ccc([N+](=O)[O-])c(SCCO)c2)CC1 | -0.1% (inactive) | –
CN1C(=O)NC(=O)/C(=C/c2ccc([N+](=O)[O-])o2)C1=O | 27.7% (inactive) | –
NCCc1c[nH]c2ccc(OCc3ccccc3)cc12 | -1.2% (inactive) | –
O=C(O)C1C2c3ccccc3C(c3ccccc32)C1C(=O)Nc1ccccc1 (stereo unspecified) | 4.1% (inactive) | –
CCOC(=O)c1nc2ccccc2c(=O)n1-c1ccc(C)cc1 | 0.5% (inactive) | –
Cc1cccc(N2C(=O)NC(=O)/C(=C\c3cc(C)n(-c4sc5c(c4C#N)CCCC5)c3C)C2=O)c1C | 22% (inactive) | –
COc1ccc(CN2C(=O)NC(=O)/C(=C\c3ccco3)C2=O)cc1 | 91.3% (active) | –
CCN1CCN(c2ccc(N)cc2C)CC1 | -1.1% (inactive) | –
Cc1cccc(N2C(=O)NC(=O)/C(=C\c3ccc4c(c3)CCCN4Cc3ccccc3)C2=O)c1 | 48.8% (inactive) | –
CN1/C(=C\C=Nc2ccccc2)C(C)(C)c2ccccc21 | 0.8% (inactive) | –

From PubChem BioAssay AID1986 (Sanford-Burnham Center for Chemical Genomics, 2009)
